TTR transcr act = TTR transcription activators in neuroblastoma reporter cells, primary screen, cell-based, luminescence, SH-SY5Y, TTR promoter Gaussia luciferase | 100% = recombinant luciferase protein wells | hit rate 1.3% among 92,000 | activation, % at 16.7 µM | AID 1117267, 2014;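 active means activation above the mean of all tested compounds plus 3 SD, cut at about 9.5% in these data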;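 further: cells exposed to compounds for one day before reading; 0% = median of all test compound wells on the plate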
* marks the source's active call; other numbers are inactive results. The full list was thinned out, with hits kept by preference.

SMILES	TTR transcr act
O=C(O)CCN1C(=O)NC2(CCCC2)C1=O	17*
CCOC(=O)[C@]12CCCC=C1N(Cc1ccc(OC)cc1)C(=O)[C@@H]2CC(=O)N1CCCC1	0
CCCC(=O)NC(c1ccc(OCC)cc1)c1ccc(OC)c(OC)c1 (stereo not given)	-1
CC(/C=C1\SC(=S)N(C(C(=O)O)c2ccccc2)C1=O)=C\c1ccccc1 (stereo not given)	0
CC1Sc2ccccc2N(Cc2ccc(OC(F)(F)F)cc2)C1=O (stereo not given)	2
COC(CNC(=O)[C@H](Cc1c[nH]c2ccccc12)NC1(C(=O)NC(c2ccccc2)c2ccccc2)CCCCC1)OC	-3
Cc1cscc1-c1nc(NCC2CC2)nc2ccsc12	1
COc1ccc(NC(=O)C(NC(=O)CNC(C)=O)c2ccc(C)cc2)cc1 (stereo not given)	29*
O=C(Cc1cc(=O)[nH][nH]1)N/N=C/c1c(Cl)cccc1Cl	-1
CC(C)[C@@H]1C(=O)N[C@H](Cc2cn(S(=O)(=O)c3ccccc3)c3ccccc23)C(=O)N1C	-1
NC(=O)c1ccc(NC(=O)c2ccc3c(c2)OCO3)cc1	1
Cn1c(N)c(C(=O)CCl)c(=O)n(Cc2ccccc2)c1=O	12*
Cc1ccc2c(CN3CCN(c4ccccc4)CC3)cc(=O)oc2c1	0
COc1cc(NC(=O)c2ccc3c(c2)OCO3)ccc1NC(=O)C(C)C	21*
COc1ccc(C2=Nc3ccccc3NC(=O)C2N(CCc2ccccc2)C(=O)c2cccs2)cc1 (stereo not given)	0
COc1ccc(S(=O)(=O)N(C)C[C@H]2Oc3ccc(NC(=O)C4CC4)cc3C(=O)N([C@H](C)CO)C[C@@H]2C)cc1	12*
CC(=O)NCCNC(=O)C1Cc2c(-c3ccc(Cl)cc3)ccnc2O1 (stereo not given)	10*
CCOC(=O)C(NC(=O)NCc1cccc(C(F)(F)F)c1)(OCC)C(F)(F)F (stereo not given)	0
CCC[C@H]1[C@@H](OC(=O)NCCc2c[nH]c3ccccc23)CC[C@@]23CCCN2C(=O)CCC[C@@H]13	-1
CC(C)CC(c1nnnn1Cc1ccccc1)N1CCC(C(N)=O)CC1 (stereo not given)	18*
COCCNC(=O)C1(C)CCCN(C(=O)c2ccccc2F)C1 (stereo not given)	1
CN(C(=O)c1ccc(NC(=O)Cc2cccc(NC(=O)C3CCN(C(=O)CCc4ccccc4)CC3)c2)cc1)C1CC1	1
Cc1sccc1/C=N/NC(=O)c1cccc2ccccc12	-2
COC(=O)c1cc(-c2ccc(S(=O)(=O)N3CCCC(C)C3)cc2)c(C(F)(F)F)s1 (stereo not given)	-2
O=C(COc1ccc(S(=O)(=O)N2CCCC2)cc1Cl)NCc1ccc2c(c1)OCO2	14*
SMILES	TTR transcr act
O=C(c1cccc(S(=O)(=O)Nc2ccccc2F)c1)N1CCN(c2ccccc2F)CC1	-2
O=C(OCCNC(=O)c1cc2ccccc2oc1=O)c1cccnc1	12*
CCCCn1nnnc1C1(C)CCC(=O)N1Cc1ccco1 (stereo not given)	0
COc1cc([N+](=O)[O-])ccc1NC(=O)CN1C(=O)NC2(CCCCC2C)C1=O (stereo not given)	-2
Cc1ccc2c(c1)nnn2C1CCN(CC(=O)N(c2ccccc2)c2ccccc2)CC1	-2
O=C(CNC(=O)c1ccc(Br)o1)NCC(=O)OCc1ccccc1	0
Cc1ccc(CNC(=O)CCSCc2ccccc2F)cc1	-2
O=C(NC1CCCCN(Cc2ccc(Cl)cc2)C1=O)c1ccccn1 (stereo not given)	-1
CCCC1CCC2(CCCN2CCOC(=O)Nc2ccc(Br)cc2)CC1 (stereo not given)	0
COc1ccc(Cl)cc1NC(=O)CN1CCc2ccccc21	1
Oc1[nH]c2ccccc2c1N=NC(=S)NCCc1ccccc1	7
CCc1cc(=O)oc2c(C)c(OCC(=O)NCCCN3CCOCC3)ccc12	6
O=C(NCCc1ccccc1)OCc1cn(-c2c(F)cccc2F)nn1	1
N#Cc1cc(-c2cccc(Cl)c2)c[nH]c1=O	13*
CC(C)(N[C@@H](Cc1c[nH]c2ccccc12)C(=O)NCCCc1ccccc1)C(=O)NCc1ccccc1	-1
CC1(C)CC(=O)C(C=NCCN2CCN(C(=O)c3ccccc3)CC2)=C(O)C1	2
Cn1c(CNc2ccccc2F)nc2ccccc21	1
C[C@H]1CN([C@@H](C)CO)C(=O)Cc2cc(NS(C)(=O)=O)ccc2O[C@@H]1CN(C)Cc1ccc(Cl)c(Cl)c1	13*
COc1cccc(C2CC(=O)Nc3cc(OC)c(OC)c(OC)c32)c1OC (stereo not given)	16*
COc1cccc(NC(=O)Cn2nnc(C(=O)NCc3cccs3)c2N)c1	-2
Cc1cc(C(=O)OCC(=O)N2CCOCC2)c(C)n1-c1ccccc1	0
C[C@H]1[C@@H](OC(=O)NCc2cccc(Cl)c2)CC[C@@]23CCCN2C(=O)CCC[C@@H]13	1
O=S1(=O)CCOC[C@H](c2ccccc2)N1Cc1ccccc1	7
CNC(=O)COC(=O)c1cc(=O)[nH]c2ccccc12	1
Cc1cc(C)n(CC(=O)c2cccc([N+](=O)[O-])c2)n1	2
SMILES	TTR transcr act
CC(c1cccnc1)N(C(=O)Nc1ccccc1)C1CCCCC1 (stereo not given)	1
COc1ccc(-c2csc3nc(-c4cccnc4)nc(N4CCC(C(N)=O)CC4)c23)cc1OC	-2
Cc1cc(C)c2nc(N3C(=O)C(O)=C(C(=O)c4ccco4)C3c3ccco3)sc2c1 (stereo not given)	-1
COC(=O)[C@H]1C[C@]2(C(C=C(C)C)S(=O)(=O)c3ccccc3)c3ccccc3N[C@H]2N1 (stereo not given in full)	0
CC(=O)c1ccn(S(=O)(=O)c2ccc(Cl)cc2)c1	2
CCOC(=O)c1cc(N2CCCCC2)nc2ccccc12	0
CNc1ccccc1/C(O)=C(\C#N)C(=O)NCc1cccs1	-2
C[C@H]1[C@H](N)CC[C@@]23CCCN2C(=O)CCC[C@@H]13	0
CN(C)C(CNC(=O)C1CCN(C(=O)/C=C/c2ccccc2)CC1)c1ccccc1 (stereo not given)	1
COc1ccc(CN2CCN(S(=O)(=O)c3ccccc3)CC2)c(OC)c1	2
CC(=O)c1cnc2nc(SCc3cccc(C)c3)nn2c1C	1
COc1ccc(S(=O)(=O)N2CCN(Cc3ccccc3OC)CC2)cc1	-1
c1ccc(-c2ccc(-c3ccccn3)s2)nc1	-1
COc1cc(NC(=O)CN2CCC(C(N)=O)(N3CCCCC3)CC2)c(OC)cc1Cl	-2
Cc1ccc(OCc2nc(-c3ccccn3)no2)c(Br)c1	14*

Screening results from PubChem.
